Here are results for seven molecules from ChEMBL document CHEMBL1961873, “Compounds: GSK PKIS; Assays: Nanosyn kinase panel” (2012).

The target of assay [1] is Tyrosine-protein kinase Fyn (Homo sapiens) (UniProt P06241). Conditions: at 1 µM.
Assay [2] deals with Tyrosine-protein kinase HCK (Homo sapiens) (UniProt P08631). The conditions noted are these: at 0.1 µM.
For assay [3] the target is unchanged. Conditions: at 1 µM.
Assay [4] has as its target Insulin-like growth factor 1 receptor (Homo sapiens) (UniProt P08069). Conditions: at 0.1 µM.
The target is the same in assay [5]. The conditions noted are these: at 1 µM.
Assay [6] deals with Insulin receptor (Homo sapiens) (UniProt P06213). The conditions noted are these: at 0.1 µM.
The target is the same in assay [7]. The conditions noted are these: at 1 µM.
In assay [8] the target is Insulin receptor-related protein (Homo sapiens) (UniProt P14616). The conditions noted are these: at 0.1 µM.
Sequence of Insulin receptor-related protein (Homo sapiens) (P14616 27-742 limits assumed): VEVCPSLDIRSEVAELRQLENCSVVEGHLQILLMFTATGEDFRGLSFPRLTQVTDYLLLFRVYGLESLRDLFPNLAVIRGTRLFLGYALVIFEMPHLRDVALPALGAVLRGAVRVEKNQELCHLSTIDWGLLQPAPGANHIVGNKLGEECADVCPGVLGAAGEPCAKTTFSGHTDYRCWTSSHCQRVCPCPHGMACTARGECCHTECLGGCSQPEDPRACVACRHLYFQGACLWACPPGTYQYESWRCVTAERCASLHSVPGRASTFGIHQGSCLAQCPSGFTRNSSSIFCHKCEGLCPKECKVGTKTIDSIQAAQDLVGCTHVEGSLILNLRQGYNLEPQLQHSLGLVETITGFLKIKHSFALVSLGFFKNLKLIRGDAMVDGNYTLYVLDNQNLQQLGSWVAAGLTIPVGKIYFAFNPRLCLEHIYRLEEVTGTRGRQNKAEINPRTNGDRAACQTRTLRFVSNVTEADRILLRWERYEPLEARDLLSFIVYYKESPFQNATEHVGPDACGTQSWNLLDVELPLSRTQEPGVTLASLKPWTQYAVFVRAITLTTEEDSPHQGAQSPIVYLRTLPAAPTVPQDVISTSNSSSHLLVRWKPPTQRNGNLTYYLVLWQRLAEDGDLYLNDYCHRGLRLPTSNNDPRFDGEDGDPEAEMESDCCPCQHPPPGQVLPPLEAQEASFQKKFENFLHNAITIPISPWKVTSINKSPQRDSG
Sequence of Insulin receptor-related protein (Homo sapiens) (P14616 747-1297 limits assumed): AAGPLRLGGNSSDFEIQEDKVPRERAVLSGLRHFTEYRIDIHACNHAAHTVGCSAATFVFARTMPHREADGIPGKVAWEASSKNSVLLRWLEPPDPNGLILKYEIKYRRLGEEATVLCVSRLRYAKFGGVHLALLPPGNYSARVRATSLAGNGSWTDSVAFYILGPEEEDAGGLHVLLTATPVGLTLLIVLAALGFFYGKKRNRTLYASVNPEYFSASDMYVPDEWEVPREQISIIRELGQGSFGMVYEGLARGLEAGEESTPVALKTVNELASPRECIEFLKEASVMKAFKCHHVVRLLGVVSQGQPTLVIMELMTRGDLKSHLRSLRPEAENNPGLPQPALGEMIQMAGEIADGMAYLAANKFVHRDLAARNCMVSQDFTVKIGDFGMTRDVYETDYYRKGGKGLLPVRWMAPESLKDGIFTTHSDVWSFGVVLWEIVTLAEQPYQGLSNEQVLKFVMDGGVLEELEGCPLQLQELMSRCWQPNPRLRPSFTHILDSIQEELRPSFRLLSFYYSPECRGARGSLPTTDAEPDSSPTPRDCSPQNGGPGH
The target is the same in assay [9]. Conditions: at 1 µM.
The target of assay [10] is T1, Tyrosine-protein kinase ITK/TSK (Homo sapiens) (UniProt Q08881).
T1 sequence (whole entry): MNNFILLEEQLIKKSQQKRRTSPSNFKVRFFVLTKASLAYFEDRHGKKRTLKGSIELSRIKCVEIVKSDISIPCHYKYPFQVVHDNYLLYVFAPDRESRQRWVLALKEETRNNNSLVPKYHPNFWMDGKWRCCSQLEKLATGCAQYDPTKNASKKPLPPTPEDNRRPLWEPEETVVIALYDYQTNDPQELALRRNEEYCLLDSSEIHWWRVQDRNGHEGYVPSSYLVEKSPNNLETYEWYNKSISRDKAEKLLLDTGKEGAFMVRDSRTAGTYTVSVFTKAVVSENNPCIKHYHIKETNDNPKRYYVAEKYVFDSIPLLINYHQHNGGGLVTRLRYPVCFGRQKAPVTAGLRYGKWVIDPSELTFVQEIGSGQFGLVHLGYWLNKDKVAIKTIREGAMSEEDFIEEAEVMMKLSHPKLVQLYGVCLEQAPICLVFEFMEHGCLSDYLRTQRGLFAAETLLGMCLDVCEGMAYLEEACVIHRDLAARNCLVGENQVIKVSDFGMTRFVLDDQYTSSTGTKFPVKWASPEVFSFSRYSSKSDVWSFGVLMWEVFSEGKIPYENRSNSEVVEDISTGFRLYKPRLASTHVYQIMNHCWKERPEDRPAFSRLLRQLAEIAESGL
Conditions: at 0.1 µM.

Assay [11] concerns the target T1, Tyrosine-protein kinase ITK/TSK (Homo sapiens). The conditions noted are these: at 1 µM.
Assay [12] concerns the target Tyrosine-protein kinase JAK1 (Homo sapiens) (UniProt P23458). The conditions noted are these: at 0.1 µM.
Assay [13] shares this target. Conditions: at 1 µM.
Assay [14] deals with Tyrosine-protein kinase JAK2 (Homo sapiens) (UniProt O60674). Conditions: at 0.1 µM.
Sequence of Tyrosine-protein kinase JAK2 (Homo sapiens) (O60674 whole entry): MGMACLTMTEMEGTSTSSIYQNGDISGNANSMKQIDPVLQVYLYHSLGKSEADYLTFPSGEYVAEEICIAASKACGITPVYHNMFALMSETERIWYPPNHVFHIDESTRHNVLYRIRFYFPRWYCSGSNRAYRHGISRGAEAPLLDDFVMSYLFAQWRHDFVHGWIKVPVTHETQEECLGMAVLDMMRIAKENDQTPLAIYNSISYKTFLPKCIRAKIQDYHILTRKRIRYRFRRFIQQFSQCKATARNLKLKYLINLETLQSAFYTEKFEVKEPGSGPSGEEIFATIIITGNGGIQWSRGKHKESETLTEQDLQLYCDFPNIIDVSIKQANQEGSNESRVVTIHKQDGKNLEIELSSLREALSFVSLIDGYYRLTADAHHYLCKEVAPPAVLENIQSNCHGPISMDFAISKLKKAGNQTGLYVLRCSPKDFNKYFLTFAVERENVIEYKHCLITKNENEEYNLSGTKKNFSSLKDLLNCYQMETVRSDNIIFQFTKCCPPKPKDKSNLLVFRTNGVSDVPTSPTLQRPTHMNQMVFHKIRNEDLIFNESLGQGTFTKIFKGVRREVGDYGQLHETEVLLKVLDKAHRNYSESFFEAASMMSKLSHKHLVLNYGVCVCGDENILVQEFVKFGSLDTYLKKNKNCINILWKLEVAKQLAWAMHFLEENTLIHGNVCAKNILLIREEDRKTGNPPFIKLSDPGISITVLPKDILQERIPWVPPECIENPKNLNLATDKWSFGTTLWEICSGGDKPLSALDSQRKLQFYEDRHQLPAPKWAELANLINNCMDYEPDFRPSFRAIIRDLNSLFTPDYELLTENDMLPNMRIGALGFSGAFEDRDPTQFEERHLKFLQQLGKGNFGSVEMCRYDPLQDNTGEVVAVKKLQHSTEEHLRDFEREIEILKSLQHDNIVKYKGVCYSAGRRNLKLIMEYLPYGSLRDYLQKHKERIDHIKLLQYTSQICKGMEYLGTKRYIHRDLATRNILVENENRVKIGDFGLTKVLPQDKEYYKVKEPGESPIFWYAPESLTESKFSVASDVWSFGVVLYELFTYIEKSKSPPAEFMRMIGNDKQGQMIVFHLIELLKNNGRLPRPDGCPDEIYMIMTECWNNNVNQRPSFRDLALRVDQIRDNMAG
The target is the same in assay [15]. Conditions: at 1 µM.
The target of assay [16] is T2, Tyrosine-protein kinase JAK3 (Homo sapiens) (UniProt P52333).
T2 sequence (whole entry): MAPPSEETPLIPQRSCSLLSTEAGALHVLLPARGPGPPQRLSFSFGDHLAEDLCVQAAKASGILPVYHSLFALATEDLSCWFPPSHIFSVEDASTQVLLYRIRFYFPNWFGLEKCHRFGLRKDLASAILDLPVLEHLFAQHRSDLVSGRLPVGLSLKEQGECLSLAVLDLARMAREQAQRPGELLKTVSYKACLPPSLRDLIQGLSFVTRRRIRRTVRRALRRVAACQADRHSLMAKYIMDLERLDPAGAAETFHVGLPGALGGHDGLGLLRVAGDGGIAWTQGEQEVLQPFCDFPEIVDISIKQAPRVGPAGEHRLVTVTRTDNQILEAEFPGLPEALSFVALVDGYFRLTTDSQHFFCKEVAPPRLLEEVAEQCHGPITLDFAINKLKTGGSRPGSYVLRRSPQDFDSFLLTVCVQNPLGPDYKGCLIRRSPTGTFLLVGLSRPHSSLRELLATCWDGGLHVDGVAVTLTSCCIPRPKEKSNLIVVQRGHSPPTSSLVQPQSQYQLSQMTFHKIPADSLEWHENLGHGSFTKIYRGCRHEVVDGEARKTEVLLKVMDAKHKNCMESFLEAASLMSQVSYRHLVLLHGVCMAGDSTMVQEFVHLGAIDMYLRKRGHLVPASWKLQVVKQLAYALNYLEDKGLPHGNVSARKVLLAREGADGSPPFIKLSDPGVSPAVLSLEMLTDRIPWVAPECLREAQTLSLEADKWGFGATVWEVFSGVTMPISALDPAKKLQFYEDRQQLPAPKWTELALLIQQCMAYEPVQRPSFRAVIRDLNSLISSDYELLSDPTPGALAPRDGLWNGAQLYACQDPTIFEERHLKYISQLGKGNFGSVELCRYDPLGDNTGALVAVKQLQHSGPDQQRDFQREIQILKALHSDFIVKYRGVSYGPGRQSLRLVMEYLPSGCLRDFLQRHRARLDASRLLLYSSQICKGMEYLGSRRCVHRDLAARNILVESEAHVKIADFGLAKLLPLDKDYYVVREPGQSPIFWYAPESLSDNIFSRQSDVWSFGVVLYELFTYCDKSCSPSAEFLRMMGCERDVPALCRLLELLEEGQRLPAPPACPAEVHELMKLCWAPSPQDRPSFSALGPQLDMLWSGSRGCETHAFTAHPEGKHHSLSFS
The conditions noted are these: at 0.1 µM.

The target of assay [17] is T2, Tyrosine-protein kinase JAK3 (Homo sapiens). The conditions noted are these: at 1 µM.
For assay [18], the target named is Vascular endothelial growth factor receptor 2 (Homo sapiens) (UniProt P35968). Conditions: at 0.1 µM.
Assay [19] shares this target. The conditions noted are these: at 1 µM.
The target in assay [20] is Mast/stem cell growth factor receptor Kit (Homo sapiens) (UniProt P10721). Conditions: at 0.1 µM.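 Further: values are mean inhibition of KIT, from the GSK PKIS dataset.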
Sequence of Mast/stem cell growth factor receptor Kit (Homo sapiens) (P10721 whole entry): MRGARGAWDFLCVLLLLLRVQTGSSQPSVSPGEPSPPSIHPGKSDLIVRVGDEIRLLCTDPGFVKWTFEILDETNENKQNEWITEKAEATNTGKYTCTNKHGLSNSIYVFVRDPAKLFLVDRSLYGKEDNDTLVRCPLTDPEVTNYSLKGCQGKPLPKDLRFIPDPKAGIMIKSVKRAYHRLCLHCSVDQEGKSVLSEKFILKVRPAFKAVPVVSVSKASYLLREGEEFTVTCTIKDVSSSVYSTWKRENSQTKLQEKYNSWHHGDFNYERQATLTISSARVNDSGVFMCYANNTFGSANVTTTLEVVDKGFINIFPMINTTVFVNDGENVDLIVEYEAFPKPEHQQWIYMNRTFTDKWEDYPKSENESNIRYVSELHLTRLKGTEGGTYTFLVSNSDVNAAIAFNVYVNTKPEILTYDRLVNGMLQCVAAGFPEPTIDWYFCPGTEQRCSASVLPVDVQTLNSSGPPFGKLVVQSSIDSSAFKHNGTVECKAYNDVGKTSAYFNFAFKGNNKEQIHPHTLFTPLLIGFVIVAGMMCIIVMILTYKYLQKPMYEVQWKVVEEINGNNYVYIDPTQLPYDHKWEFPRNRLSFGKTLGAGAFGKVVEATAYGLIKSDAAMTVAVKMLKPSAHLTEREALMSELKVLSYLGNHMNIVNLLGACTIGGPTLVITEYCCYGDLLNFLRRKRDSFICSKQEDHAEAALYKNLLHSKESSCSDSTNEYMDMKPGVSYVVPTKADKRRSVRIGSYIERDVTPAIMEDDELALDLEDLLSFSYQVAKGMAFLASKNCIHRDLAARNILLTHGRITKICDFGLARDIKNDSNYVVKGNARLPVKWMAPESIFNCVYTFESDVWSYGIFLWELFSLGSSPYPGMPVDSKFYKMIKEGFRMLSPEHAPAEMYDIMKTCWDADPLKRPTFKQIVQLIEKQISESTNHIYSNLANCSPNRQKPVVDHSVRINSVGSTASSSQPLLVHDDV

What is called inhibition is the relative decrease from the control value, in per cent.

Sequence of Tyrosine-protein kinase Fyn (Homo sapiens) (P06241 2-537 limits assumed): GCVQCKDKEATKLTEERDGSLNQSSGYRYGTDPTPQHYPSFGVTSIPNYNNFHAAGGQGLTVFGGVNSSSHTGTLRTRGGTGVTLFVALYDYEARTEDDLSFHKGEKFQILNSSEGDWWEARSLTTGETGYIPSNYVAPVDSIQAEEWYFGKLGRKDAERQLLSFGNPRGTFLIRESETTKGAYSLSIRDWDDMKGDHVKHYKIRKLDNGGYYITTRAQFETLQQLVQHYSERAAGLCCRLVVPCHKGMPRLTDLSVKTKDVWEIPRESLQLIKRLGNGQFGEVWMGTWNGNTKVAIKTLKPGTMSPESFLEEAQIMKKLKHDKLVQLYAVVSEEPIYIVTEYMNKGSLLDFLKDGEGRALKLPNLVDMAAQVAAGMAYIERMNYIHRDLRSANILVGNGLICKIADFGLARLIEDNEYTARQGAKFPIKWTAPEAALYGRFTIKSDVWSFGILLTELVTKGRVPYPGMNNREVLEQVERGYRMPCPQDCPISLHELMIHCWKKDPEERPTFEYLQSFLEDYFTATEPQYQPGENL
Sequence of Tyrosine-protein kinase JAK1 (Homo sapiens) (P23458 whole entry): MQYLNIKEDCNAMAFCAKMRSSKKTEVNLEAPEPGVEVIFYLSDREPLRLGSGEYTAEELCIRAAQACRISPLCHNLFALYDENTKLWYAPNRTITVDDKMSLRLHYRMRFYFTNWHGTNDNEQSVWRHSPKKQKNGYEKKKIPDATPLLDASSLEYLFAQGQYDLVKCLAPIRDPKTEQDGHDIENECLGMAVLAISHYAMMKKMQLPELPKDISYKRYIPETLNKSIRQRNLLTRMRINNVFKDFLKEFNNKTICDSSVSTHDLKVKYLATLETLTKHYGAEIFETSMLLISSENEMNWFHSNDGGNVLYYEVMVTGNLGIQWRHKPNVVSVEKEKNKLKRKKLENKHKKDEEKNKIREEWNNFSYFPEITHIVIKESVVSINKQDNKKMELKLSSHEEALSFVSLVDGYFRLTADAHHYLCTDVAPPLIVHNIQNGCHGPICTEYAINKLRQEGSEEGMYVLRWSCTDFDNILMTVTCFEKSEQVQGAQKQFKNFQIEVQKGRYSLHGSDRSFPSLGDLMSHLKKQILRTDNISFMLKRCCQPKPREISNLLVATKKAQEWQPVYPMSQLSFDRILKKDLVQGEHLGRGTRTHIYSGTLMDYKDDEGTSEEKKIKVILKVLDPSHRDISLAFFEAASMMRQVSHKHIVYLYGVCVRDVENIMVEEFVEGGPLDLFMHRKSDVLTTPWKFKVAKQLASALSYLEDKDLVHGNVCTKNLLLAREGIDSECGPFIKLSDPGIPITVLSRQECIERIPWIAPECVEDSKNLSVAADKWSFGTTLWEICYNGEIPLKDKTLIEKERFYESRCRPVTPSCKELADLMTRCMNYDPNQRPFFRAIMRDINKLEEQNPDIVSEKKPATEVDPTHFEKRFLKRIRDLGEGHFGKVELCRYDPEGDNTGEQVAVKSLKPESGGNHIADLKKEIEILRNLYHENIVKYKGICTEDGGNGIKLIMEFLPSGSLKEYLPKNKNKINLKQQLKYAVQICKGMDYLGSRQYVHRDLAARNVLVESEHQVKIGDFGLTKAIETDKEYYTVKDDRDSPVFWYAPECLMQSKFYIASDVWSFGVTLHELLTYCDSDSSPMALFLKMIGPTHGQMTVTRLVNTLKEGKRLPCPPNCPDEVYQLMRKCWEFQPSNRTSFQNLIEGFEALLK

Take `CN(C)c1cc2c(Nc3ccc4nc(Cc5ccccc5)[nH]c4c3)ncnc2cn1`: the inhibition in assay [1] is 27.7%; in assay [2], 11.5%; in [3], 30.6%; in assay [4], 6.59%; in assay [5], 11.5%; in [6], 7.56%. The inhibition in [7] was 8.05%; in [8], 3.36%; in [9], 4.95%; in assay [10] it was 1.45%; in assay [11], 1.51%; in assay [12] it was 5.67%. For the same molecule, the inhibition in assay [13] is 8.16%; in assay [14], 2.34%; in [15] it was 1.44%; in [16], -1.29%; in [17], -1.24%; in assay [18], 7.5%. Further, the results for the inhibition in assay [19] and in assay [20] were 10.4% and 4.97%, respectively.

As for `[O-][S+]1CCN(Cc2ccc(-c3ccc4ncnc(Nc5ccc(OCc6ccccc6)c(F)c5)c4c3)o2)CC1`, the inhibition in [1] was 9.16%; in [2] it was 3.37%; in assay [3], 7.23%; in [4] it was 4.94%; in [5], 2.99%; in assay [6] it was 4.18%. Moreover, the inhibition was 4.1% in assay [7]; 0.94% in [8]; 2.32% in assay [9]; 1.08% in [10]; 2.13% in assay [11]; 0.52% in [12]. In addition, the inhibition is 0.63% in [13]; 0.4% in [14]; 0.64% in [15]; 0.01% in [16]; -0.11% in [17]; 2.98% in assay [18]. In addition, the inhibition in assay [19] came out at 6.19%; in assay [20], 2.02%.

For `c1cnn2ncc(-c3ccnc(Nc4ccc5c(c4)OCCO5)n3)c2c1`, the inhibition in assay [1] came out at 8.63%; in [2], 6.09%; in assay [3], 16.8%; in assay [4], 15%; in assay [5], 56.6%; in assay [6], 12.7%. The inhibition in assay [7] is 58.5%; in assay [8], 5.36%; in assay [9], 15.2%; in [10] it was 1.86%; in [11], 5.82%; in [12] it was 8.27%. Besides, the inhibition in assay [13] worked out at 19.7%; in assay [14] it was 2.1%; in assay [15] it was 20.6%; in [16], 1.94%; in assay [17], 46%; in assay [18], 9.54%. The inhibition in [19] was determined as 37.4%; in assay [20], 95%.

Turning to `COc1cc2ncn(-c3cc(OCc4ccccc4C(F)(F)F)c(C(N)=O)s3)c2cc1OC`, the inhibition in assay [1] is 9.2%; in assay [2], 8.32%; in assay [3], 29.2%; in assay [5], -2.72%; in assay [6], -1.5%; in assay [7], 2.13%. In addition, the inhibition in assay [8] was 4.32%; in assay [9], 3.34%; in assay [10], -3.84%; in assay [11], -0.36%; in assay [12], 1.72%; in assay [13], 2.62%. Also, the inhibition in [14] is 1.67%; in assay [15], 1.84%; in assay [16], -6.46%; in assay [17] it was -2.61%; in [18], 21.7%; in assay [19], 68.9%.

Turning to `CCc1cccc(NC(=O)Nc2ccc(Oc3ccc4nc(NC(=O)OC)[nH]c4c3)cc2)c1`, the inhibition in assay [1] is 4.72%; in assay [2], 4.76%; in assay [3] it was 7.28%; in assay [4], 5.04%; in assay [5], 2.45%; in assay [6] it was -2.61%. Further, the inhibition in assay [7] was 0.47%; in [8], 2.05%; in [9] it was 3.39%; in assay [10], 0.3%; in [11] it was 1.87%; in [12] it was 1.39%. The inhibition in [13] is 1.27%; in assay [14], 1.07%; in assay [15], 4.62%; in assay [16] it was -1.05%; in assay [17], 1.13%; in [20] it was 87.5%.

With `CS(=O)(=O)Nc1ccc(N/C=C2\C(=O)Nc3ccccc32)cc1`, the inhibition in [1] is 4.85%; in assay [2], -0.18%; in assay [3], 14.1%; in assay [4], -1.54%; in assay [5], 5.77%; in assay [6], -0.48%. Besides, the inhibition is 8.57% in assay [7]; -3.26% in [8]; -1.01% in assay [9]; -0.24% in assay [10]; 3.61% in assay [11]; 0.26% in assay [12]. Besides, the inhibition in assay [13] is 5.33%; in [14] it was -0.93%; in assay [15] it was 1.03%; in assay [16], 0.43%; in [17], 8.16%; in assay [18] it was 6.66%. Also, the inhibition in assay [19] came to 46.7%; in assay [20], 17.6%.

Turning to `CN1CCC(C(=O)Nc2n[nH]c3nnc(-c4ccccc4)cc23)CC1`, the inhibition in assay [1] worked out at 3.89%; in assay [2], 3.42%; in [3] it was 7.61%; in assay [4], 3.98%; in assay [5], 4.17%; in assay [6] it was 7.76%. The inhibition worked out at 4.86% in [7]; 1.63% in assay [8]; 2.13% in assay [9]; 1.35% in assay [10]; 2.38% in assay [11]; 4.13% in assay [12]. Besides, the inhibition in [13] is 17.6%; in assay [14], 1.08%; in [15] it was 1.05%; in assay [16], -1.09%; in assay [17], -0.3%; in assay [18], 2.34%. The figures for the inhibition in assay [19] and in assay [20] were 10.6% and 4.36%, respectively.
